# From PubChem BioAssay
# Values joined by “and” are separate entries in the source; they are usually repeats but may differ in a detail not shown here. Identical values can stand only once. For some of these results: Potency and affinity values are given separately. Active and inactive are the calls of the source. Unless noted, the rule behind the calls is not given here.
# Assays:
# [1] = blockers of polyQ-driven CASP3 activation – cell-based (AID 1583); conditions: polyglutamine-induced caspase-3 activation, cell assay; stronger effect = higher value;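 tested at 10 µM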
# [2] = yeast 75Q aggregation reduction – 75Q-TubU reporter (AID 1593); conditions: Yeast 75Q polyglutamine aggregation reporter
# [3] = restoration of touch response, mutant HTT neurons – whole organism, C. elegans mechanosensory neurons, N-terminal huntingtin (AID 1599); conditions: C. elegans polyQ-huntingtin mechanosensory neurons, stronger effect = higher value
# [4] = blockers of cytochrome c efflux from mitochondria – biochemical, purified mitochondria (AID 1603); conditions: stronger effect = lower value;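 note: mouse liver mitochondria challenged with calcium chloride; signal normalized to the plate average as 100%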
# [5] = polyglutamine aggregate formation blockers (AID 1604); conditions: polyglutamine-induced protein aggregation inhibition assay; stronger effect = higher value; tested at 2.5 µM
# [6] = glutamate transport activators, MN-1 cells, MN-1 cell line (AID 1612); conditions: MN-1 motor neuron cells, stronger effect = higher value;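 note: tested at 1 µM final; 0% = mean of DMSO vehicle wells on each plate; positive means more glutamate uptake than control and negative means less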
# [7] = GFP-Q80 aggregate reduction, neuronal-like cells, cell-based, NGF-treated PC12, GFPQ80 (AID 1614); conditions: PC12 NGF-treated GFP-polyQ80 inclusion reduction;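 note: lower means fewer inclusions and 0 means no inclusions at all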
# [8] = 75Q-TubH aggregate inhibition, S. cerevisiae, yeast (AID 1616); conditions: S. cerevisiae 75Q-TubH polyglutamine aggregation suppression; stronger effect = higher value
# [9] = compounds altering circadian rhythm period length – cell-based, LOPAC library, luminescence reporter (AID 2774); conditions: circadian reporter cells, at 7 µM, actives lie on both sides;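 note: values are relative to mean of DMSO wells on each plate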
# [10] = P. berghei load reduction in hepatocytes – cell-based, HepG2, luciferase luminescence, HepG2 viability, primary screen (AID 624349; in the data active = parasite load remaining mostly below about 12%, no sharp cut-off; inactive = mostly above about 10%;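 note: 100% = mean of DMSO negative control wells on the same plate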); conditions: P. berghei liver stage in HepG2, luciferase luminescence, concentration not given here; parasite load remaining: stronger effect = lower value; viability: measured here: HepG2 viability without parasites
# [11] = test system: Hepatitis C virus NS3 helicase; assay: blockers of NS3h binding to ssDNA – biochemical, fluorescence polarization, LOPAC1280 library, primary screen (AID 687035; in the data active = inhibition above about 37%); conditions: Purified HCV NS3 helicase, Cy5-dT15 ssDNA binding fluorescence polarization; stronger effect = higher value; concentration not given here
# [12] = compounds altering Cy5-DNA-NS3h complex signal – biochemical, LOPAC1280, artefact control for HCV NS3 helicase inhibitor project (AID 687037); conditions: Cy5-DNA-NS3h complex fluorescence interference counterscreen
# [13] = target: 6-phosphogluconate dehydrogenase, decarboxylating (Homo sapiens) (UniProt P52209); assay: inhibition of human phosphogluconate dehydrogenase – biochemical, recombinant enzyme, NADPH absorbance, primary screen (AID 1159550;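 active = at least 20% inhibition of 6-phosphogluconate dehydrogenase activity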); conditions: recombinant 6PGD, NADPH absorbance 341 nm; at 10 µM; stronger effect = higher value
# 6-phosphogluconate dehydrogenase, decarboxylating (Homo sapiens), sequence (P52209 whole entry, looked up): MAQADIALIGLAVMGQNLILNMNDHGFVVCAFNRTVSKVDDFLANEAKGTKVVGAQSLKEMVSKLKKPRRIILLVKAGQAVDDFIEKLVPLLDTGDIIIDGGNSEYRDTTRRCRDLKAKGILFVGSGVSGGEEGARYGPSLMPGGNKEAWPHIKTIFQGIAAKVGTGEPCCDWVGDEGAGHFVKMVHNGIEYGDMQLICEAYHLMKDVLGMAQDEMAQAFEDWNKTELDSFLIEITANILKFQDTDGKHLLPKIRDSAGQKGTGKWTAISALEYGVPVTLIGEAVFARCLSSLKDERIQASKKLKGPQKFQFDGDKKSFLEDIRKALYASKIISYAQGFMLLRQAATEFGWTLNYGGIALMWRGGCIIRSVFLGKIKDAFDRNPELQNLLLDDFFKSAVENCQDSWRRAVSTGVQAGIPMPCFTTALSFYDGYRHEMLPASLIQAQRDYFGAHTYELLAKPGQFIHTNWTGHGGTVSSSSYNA
# [14] = EMT-state selective cytotoxicity in co-culture – imaging, PC-3E GFP, TEM4-18 mCherry, primary screen (AID 1345086;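 active = compounds killing one labelled cell type while sparing the other, by normalised counts and ratio limits, not self-fluorescent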;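 for all read-outs here: cells exposed to compound for 72 h before imaging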;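 for red/green cell ratio (normalised): normalised mesenchymal count divided by normalised epithelial count so high means epithelial killing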); conditions: PC-3E GFP / TEM4-18 mCherry co-culture, imaging cell counts, at 1 µM; for red/green cell ratio (normalised): actives lie on both sides, counts scaled to control wells, 1 = unselective
# [15] = viability loss with induced miR-34 in A549 – imaging, A549 dox-inducible miR-34, nuclei and caspase counts, primary screen (AID 1347080;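 active = compounds whose cell count with miR-34 switched on is under 0.7 times the count with it off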); conditions: A549 miR-34 inducible, Hoechst nuclei count, 48 h
# [16] = blockers of cellular phospholipid synthesis – cell-based, LOPAC library, screen 4, primary screen (AID 1347384); conditions: animal cells, phospholipid biosynthesis inhibition screen; at 10 µM
# [17] = target: Mitogen-activated protein kinase 7 (Homo sapiens) (UniProt Q13164); assay: Gal4-ERK5 driven luciferase induction – cell-based, HTS, primary screen (AID 1508626;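 active = luciferase signal above three times the same-plate solvent-only control wells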;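 note: luciferase driven by Gal4-ERK5 fusion binding five Gal4 sites before minimal TATA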); conditions: HeLa Gal4-ERK5 transactivation, 18 h, at 5 µM, stronger effect = higher value
# Mitogen-activated protein kinase 7 (Homo sapiens), sequence (Q13164 whole entry, looked up, the tested form may be a part): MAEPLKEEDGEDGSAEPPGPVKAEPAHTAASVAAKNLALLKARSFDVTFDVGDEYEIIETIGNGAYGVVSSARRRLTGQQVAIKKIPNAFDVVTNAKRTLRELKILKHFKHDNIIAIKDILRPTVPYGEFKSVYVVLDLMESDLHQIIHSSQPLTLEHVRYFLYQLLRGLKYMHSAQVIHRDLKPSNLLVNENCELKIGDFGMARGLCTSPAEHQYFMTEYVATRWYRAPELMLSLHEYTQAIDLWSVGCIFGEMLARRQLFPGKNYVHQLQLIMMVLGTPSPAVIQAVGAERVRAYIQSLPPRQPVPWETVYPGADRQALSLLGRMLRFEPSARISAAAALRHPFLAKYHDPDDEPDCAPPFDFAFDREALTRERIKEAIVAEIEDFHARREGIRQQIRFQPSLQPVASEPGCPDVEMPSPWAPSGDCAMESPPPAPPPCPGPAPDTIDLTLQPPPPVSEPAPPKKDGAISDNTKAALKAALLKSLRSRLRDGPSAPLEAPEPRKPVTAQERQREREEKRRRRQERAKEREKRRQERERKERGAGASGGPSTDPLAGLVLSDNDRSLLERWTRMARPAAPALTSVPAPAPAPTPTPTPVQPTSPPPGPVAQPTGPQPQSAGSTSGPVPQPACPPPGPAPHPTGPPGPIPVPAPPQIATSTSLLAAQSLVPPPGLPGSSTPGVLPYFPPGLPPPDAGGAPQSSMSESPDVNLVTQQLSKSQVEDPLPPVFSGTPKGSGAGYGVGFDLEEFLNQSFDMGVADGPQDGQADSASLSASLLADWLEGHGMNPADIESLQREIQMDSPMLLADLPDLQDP
# [18] = galactose survival enhancers in mitochondrial complex I cybrids – cell-based, galactose medium, ATP luminescence, primary screen (AID 1645843;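 active = z-score of at least 1.8 in each of two replicates, scored against plate mean and spread of sample wells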;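 note: positive z means more ATP and so rescue of galactose-driven cybrid death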); conditions: complex I mutant cybrid cells, 72 h, stronger effect = higher value
# [19] = measured here: epithelial PC-3E GFP cell survival
# [20] = measured here: mesenchymal TEM4-18 mCherry cell survival
structure (smiles),measurement,setting,value
O=C(O)c1cccnc1C(=O)O,inhibition,[1],-5.39%
same,score,[2],1.95
same,rescue above control,[3],5.37
same,cytochrome c release ratio,[4],1.17
same,inhibition of aggregation,[5],58.6%
same,glutamate uptake change,[6],-5.4%
same,inclusion score,[7],2
same,aggregation suppression score,[8],1.12
same,period change,[9],-0.235 h (inactive)
same,parasite load remaining,[10],83.9% (inactive)
same,viability,[10],75.4%
same,inhibition,[11],-2% (inactive)
same,fluorescence ratio (interference),[12],1 (inactive)
same,inhibition,[13],2.35% (inactive)
same,red/green cell ratio (normalised),[14],0.71 (inactive)
same,normalised cell number,[14]; [19],1.39
same,normalised cell number,[14]; [20],0.99
same,fold change,"[15]; stronger effect = lower value, cell number ratio, induced over uninduced",0.98 (inactive) and 0.953 (inactive)
same,fold change,[15]; measured here: relative caspase fold change +Dox/-Dox,1.66 and 1.07
same,cell count,"[15]; measured here: total cells with miR-34 induction, stronger effect = lower value",9820 and 8590
same,cell count,[15]; measured here: total cells without miR-34 induction,10000 and 9010
same,outcome,[16],inactive
same,luciferase signal,[17],84 AU (inactive)
same,z-score,[18],0.32 (inactive) and -0.225 (inactive)
COc1cccc(-c2cc(=O)c3cc(OC)ccc3o2)c1,inhibition,[13],-1.86% (inactive)
same,red/green cell ratio (normalised),[14],1.05 (inactive)
same,normalised cell number,[14]; [19],0.89
same,normalised cell number,[14]; [20],0.94
